Data published in PubChem BioAssay AID1671188 (National Center for Advancing Translational Sciences (NCATS), 2021).
The campaign covered roughly 100,000 compounds. About 250 (0.25%) were called active. A call without a number means that no potency is given here. About 7% were inconclusive and are not listed. Calls come from the whole dose curve; as a rule, active = well fitted inhibition curve with a large enough effect; inconclusive = small, poorly fitted or top-dose-only effect; inactive = flat fitted curve, though single readings scatter. Many of the other results were omitted from the sample, so actives are more common in it than they were.
Note: nearly all actives have a fitted effect of over 60% in size.
Potency is the fitted concentration of half-maximal effect.

These compounds were tested against Alanine aminotransferase 2 (Homo sapiens) (UniProt Q8TD30) (assay: Primary qHTS assay for inhibitors of Glutamate pyruvate transaminase 2 (GPT2)). Details: Recombinant GPT2, coupled pyruvate oxidase/HRP Amplex Red fluorescence; series mostly up to 57.7 µM.
Sequence of Alanine aminotransferase 2 (Homo sapiens) (Q8TD30 whole entry, looked up): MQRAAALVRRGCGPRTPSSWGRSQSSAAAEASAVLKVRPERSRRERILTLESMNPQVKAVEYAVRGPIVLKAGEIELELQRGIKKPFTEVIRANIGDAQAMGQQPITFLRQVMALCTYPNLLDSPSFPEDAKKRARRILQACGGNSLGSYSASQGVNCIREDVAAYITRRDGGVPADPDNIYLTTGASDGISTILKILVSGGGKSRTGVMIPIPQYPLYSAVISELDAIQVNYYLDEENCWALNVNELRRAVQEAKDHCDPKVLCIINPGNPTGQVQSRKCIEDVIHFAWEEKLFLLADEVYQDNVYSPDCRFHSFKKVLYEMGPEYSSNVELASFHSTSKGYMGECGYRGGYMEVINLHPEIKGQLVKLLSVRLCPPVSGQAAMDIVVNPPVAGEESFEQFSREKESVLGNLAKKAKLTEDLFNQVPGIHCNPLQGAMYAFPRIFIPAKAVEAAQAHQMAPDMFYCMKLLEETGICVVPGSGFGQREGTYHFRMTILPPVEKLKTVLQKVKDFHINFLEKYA
Method: Assay Provider: Zhenghe John Wang Ph.D.
Case Western Reserve University, Cleveland OH
Glutamate pyruvate transaminase 2 (GPT2) catalyzes the reversible transamination of glutamate and pyruvate to provide a-ketoglutarate and alanine. We have optimized an assay for GPT2 enzymatic activity that couples pyruvate formation to detection of fluorescence using an established pyruvate oxidase/horseradish peroxidase / Amplex Red system.
Screening conditions were 250uM a-KG, 2mM L-alanine, and 10ng/uL GPT2 in […] of solution; 10uL of Amplex reaction mix (outlined below) were added so that final concentrations of Amplex reagents in 50uL were 0.2mM ThPP, 0.2U/mL PO and HRP, and 50uM Amplex.
NOTE: The volume of GPT2 in the system depends on the activity of it. The activity is different every batch. You need to test the activity before the assay. For full plate assay with automation, plate 20uL of GPT2 buffer to pin into, then add 10uL of GPT2 dilution followed immediately by 10uL of substrate dilution. 2 Columns of the plate were devoted to GPT2 buffer ([…] PH7.5, 0.0001% Tween) + 50uM AOA (known GPT2 inhibitor) to serve as a positive control. Complete the assay as normal. Amplex-red buffer: […] PH7.5, 1 mM EDTA, 1 mM MgCl2.
1. Combine a-KG and L-alanine at desired concentrations and incubate for at least 10 minutes at 37C. Stocks of L-alanine and a-KG are diluted in distilled water. However, the stocks were diluted in GPT2 buffer for the assay.
2. Prepare GPT2 dilution at the desired concentration in GPT2 buffer.
3. Plate 40uL of GPT2 dilution with 40uL of substrate dilution and let incubate for 30 minutes at room temperature.
4. Add 20uL of Amplex reaction mix prepared as follows: 1.5uL 200U/mL Horseradish Peroxidase, 200mM Thiamine Pyrophosphate, 200U/mL Pyruvate Oxidase; 7.5uL 10mM Amplex Red; 288uL Amplex Buffer.
5. Incubate for 30 minutes at room temperature in the dark, then image using AM_Amplex_Fluorescence on plate reader nearest the window.
CC(C)Cn1c(=O)c(C(=O)N2CCN([S+](=O)([O-])c3cccc(C(F)(F)F)c3)CC2)nc2cccnc21 was tested, and the Potency was “inactive”. With O=C(NCc1ccc(Cl)nc1)c1cnn2ncccc12 the Potency was “inactive”. COc1ccccc1Nc1ncc2c(n1)CN(C(=O)COc1ccccc1)CCN2 was tested, and the Potency was “inactive”. For O=C1NCCOCCN(S(=O)(=O)c2cccs2)[C@@H]2CCCC[C@H]12, the Potency was “inactive”. With CN1CCOC[C@H]2CCN(C(=O)c3ccsc3)C[C@H]21 the Potency was “inactive”. In the case of OCC1(CN2CCCC2)CCN(Cc2ccc(OC(F)(F)F)cc2)CC1, the Potency is reported as “inactive”. For CC[C@@H]1Cc2cc(O)ccc2C2=C1c1ccc(O)cc1C[C@H]2CC, the Potency was 11.2 µM (active). COC(=O)c1cccc(NC(=S)N[C@H]2CO[C@H]3[C@@H]2OC[C@H]3OC(=O)Nc2ccc(Oc3ccccc3)cc2)c1 was tested, and the Potency was “inactive”. With COCCOc1ccnc(-c2noc([C@@H]3CCCN3Cc3ccc(Cl)cc3)n2)c1 the Potency was “inactive”. With O=C(NCCc1ccccc1F)c1cn2cc(-c3cccc(C(F)(F)F)c3)sc2n1 the Potency was “inactive”. For Cc1ccc(S(=O)(=O)CCNC(=O)c2cc3n(n2)CCCNC3)cc1, the Potency was “inactive”. With O=C(NCc1cccc(Cl)c1)c1ccc2nnc(Cc3ccc(Cl)cc3)n2c1 the Potency was “inactive”. In the case of CC(C)c1noc(-c2cn(C3CCN(C(=O)c4cccc(C#N)c4)C3)nn2)n1 (centres undefined), the Potency is reported as “inactive”. COc1ccc(C(=O)N2CCCC(CO)CCNC(=O)CC2)c(OC)n1 (centres undefined) was tested, and the Potency was “inactive”. COc1ccccc1CN1CC[C@@H](CO)N(C)c2ncccc2C1 was tested, and the Potency was “inactive”. In the case of CC1=C(C(=O)OC(C)(C)C)C(c2ccccc2F)N2C(CC(=O)N3CCCC3)=CSC2=N1 (centres undefined), the Potency is reported as “inactive”. In the case of CCOC(=O)c1ccc(NC(=O)Cn2c(N3CCOCC3)nc(CC)cc2=O)cc1, the Potency is reported as “inactive”. For COc1cccc(-c2cccc(C(=O)N3CCN(C(=O)Cc4ccc(F)cc4)CC3)c2)c1, the Potency was “inactive”. COCCN1C(=O)CCC2(CNC(=O)c3ccncc3)CCC=C12 (centres undefined) was tested, and the Potency was “inactive”. COc1ccc(C(=O)N2CCN(C(C(=O)O)c3cccc(O)c3)CC2)cc1 (centres undefined) was tested, and the Potency was “inactive”. With COCCC1(CO)CCCN(C(=O)c2ccc(S(N)(=O)=O)cc2)C1 (centres undefined) the Potency was “inactive”. In the case of CC(=O)N[C@@H]1C=C(C(=O)N[C@H](CC(C)C)C(N)=O)C[C@@H](O)[C@@H]1O, the Potency is reported as “inactive”. With O=C(c1ccc(C(F)(F)F)cc1)N1CCN(c2ccnc3ccnn23)CC1 the Potency was “inactive”. For O=C(NCc1cccnc1)[C@@H]1C[C@@H](O)CN1C1CCN(C(=O)C2(c3ccccc3)CC2)CC1, the Potency was “inactive”. With CN1c2cc(C(=O)NCc3ccccc3Br)ccc2C(=O)N2CCCCC21 (centres undefined) the Potency was “inactive”. For COc1cccc(-c2ccc(CN3CCCC3C(=O)NCc3ccccc3Cl)cc2)c1 (centres undefined), the Potency was “inactive”. In the case of COc1ccc(C(=O)N2CC[C@@H](CC(=O)O)[C@@H](CCN3C[C@@H]4C[C@H](C3)c3cccc(=O)n3C4)C2)cc1, the Potency is reported as “inactive”. In the case of COc1ccc(-n2cccn2)c(CN2CCC3(CCNC(=O)CC3)CC2)c1, the Potency is reported as “inactive”. COc1ccccc1-c1ccc2c(C(=O)NCCc3ccc(Cl)cc3)nn(C)c2n1 was tested, and the Potency was “inactive”. For CO[C@@H]1COCC[C@H]1NC(=O)c1cn(CCN2CCNCC2)nn1, the Potency was “inactive”. In the case of Cc1cc(Cl)ccc1S(=O)(=O)N1CCn2c(nn(CC3CC3)c2=O)C1, the Potency is reported as “inactive”. With CC(=O)c1ccc(NC(=O)O[C@@H]2CO[C@H]3[C@@H]2OC[C@@H]3Nc2nccc(-c3ccco3)n2)cc1 the Potency was “inactive”. C=CCn1cc2c3c(cccc31)[C@H](CC(C)C)N[C@H](C(=O)NCC1CC1)C2 was tested, and the Potency was “inactive”. O[C@@H]1C[C@@H](c2nc(-c3cccnc3)no2)N(Cc2cccs2)C1 was tested, and the Potency was “inactive”. For CCC1=C(C(=O)OC)C(c2cccc(OC)c2)N2C(CC(=O)N3CCOCC3)=CSC2=N1 (centres undefined), the Potency was “inactive”. O=C(c1ccc(F)cc1)N1CCCC(C(=O)N2CCCC2c2nc3ccncc3[nH]2)C1 (centres undefined) was tested, and the Potency was “inactive”. Cc1nc([C@H]2CCN(Cc3ccoc3)C[C@H]2NC(=O)C2CC2)n[nH]1 was tested, and the Potency was “inactive”. With NC(=O)c1cccnc1N1CCN(CC2(O)CNCCOC2)CC1 (centres undefined) the Potency was “inactive”. With CCOC(=O)C1CCN(C(=O)c2nc3sccn3c2-c2ccc(OC)cc2)CC1 the Potency was “inactive”. For CN(C)[C@H]1CCCCN(CC2CCC(N)CC2)C1 (some centres undefined), the Potency was “inactive”. In the case of COc1ccc(CC(=O)N2CCN(C(=O)c3nc4cccnc4n(Cc4ccc(OC)cc4)c3=O)CC2)cc1, the Potency is reported as “inactive”. For O=C(C1COc2ccccc2O1)N1CCc2c(nc3cc(-c4ccccc4)[nH]n3c2=O)C1 (centres undefined), the Potency was “inactive”. In the case of CCCNC(=O)N1CCCCC1c1nc(CCOc2ccc(F)cc2)no1 (centres undefined), the Potency is reported as “inactive”. COc1ccccc1OC(C)(C)C(=O)N1CC(C)(C)[C@@](C)(O)C1 was tested, and the Potency was “inactive”. With CCC(=O)Nc1cc(C(=O)NCc2ccc(N3CCOCC3)cc2)c2ccc(C)nc2c1 the Potency was “inactive”. For COc1ccc(CN2CCn3c(nn(-c4ccncc4)c3=O)C2)cc1, the Potency was “inactive”. O=C(Nc1cccc(F)c1)N1CCC2(CC1)SCC(=O)N2Cc1ccco1 was tested, and the Potency was “inactive”. In the case of O=C(NCc1ccncc1)c1ccc(CN2C(=O)NC3(CCS(=O)(=O)CC3)C2=O)cc1, the Potency is reported as “inactive”. For CN(Cc1cccnc1)C(=O)CC(c1ccccc1)c1ccc(Cl)cc1 (centres undefined), the Potency was “inactive”. In the case of COc1cccc(CN2C(=O)OC3(CCN(C(=O)c4scnc4C)CC3)C2(C)c2cccnc2)c1 (centres undefined), the Potency is reported as “inactive”. CN(C)C(=O)NC1CCN(c2nc3ncccc3o2)CC1 was tested, and the Potency was “inactive”. For CN1CCN(C(C)(CN)c2ccccn2)CC1 (centres undefined), the Potency was “inactive”. COc1ccc(CC(=O)NC2CCN(Cc3ccc(-c4ccccc4OC)cc3)C2)cc1 (centres undefined) was tested, and the Potency was “inactive”. In the case of O=C1NCCCCCCN(C(=O)c2cccs2)[C@H]2C[C@H](c3nc(Cc4ccccc4)no3)C[C@@H]12, the Potency is reported as “inactive”. With O=C(c1ccc2c(c1)CCCO2)N1CCCn2nc(C(O)C3CCC3)cc2C1 (centres undefined) the Potency was “inactive”. In the case of CC(=O)N[C@H]1CN(c2cncc(C(=O)N3CCCC3)n2)C[C@@H]1C1CC1, the Potency is reported as “inactive”. Cc1cc(C)cc(C(=O)NC2CCN(c3cnn(C)c(=O)c3)CC2)c1 was tested, and the Potency was “inactive”. For CC1(C(=O)N2CCN(c3ccccn3)CC2)CCCc2cnc(Nc3cccnc3)nc21 (centres undefined), the Potency was “inactive”. In the case of Cc1ccncc1C(=O)N1CCC(Cn2c(C)cnc2-c2cccnc2)CC1, the Potency is reported as “inactive”. For Cc1ccc(S(=O)(=O)N2CCCC(CCC(=O)NC3CCCCC3)C2)cc1 (centres undefined), the Potency was “inactive”. O=C1CC(c2noc(-c3cc(Cl)ccc3F)n2)CN1c1ccc(F)cc1 (centres undefined) was tested, and the Potency was “inactive”. With O=C(c1cccc(Cl)c1)N1CCC(C(=O)N2CCC(N3CCOCC3=O)CC2)CC1 the Potency was “inactive”. With CNC(=O)c1ccccc1Nc1nc(Nc2ccc3c(c2OC)CCC[C@@H](N2CCN(CCO)CC2)C3)ncc1Cl the Potency was “inactive”. In the case of CC(C)(O)CCc1cccc(C(=O)NC2CCN(c3ncccc3C#N)CC2)c1, the Potency is reported as “inactive”. With CCC(=O)N1CCCC(Cc2ncc(C)n2C(C)C)C1 (centres undefined) the Potency was “inactive”. For C#CCN(Cc1nc(-c2cc(OC)ccc2F)oc1C)C1CCCCC1, the Potency was “inactive”. With C=CCNC(=O)C1N(C(C)C)C(=O)C12CCCC2 (centres undefined) the Potency was “inactive”. In the case of O=C(c1ccccc1Cl)N1CCC2(CC1)NC(=O)N(c1cccc(Cl)c1)N2, the Potency is reported as “inactive”. In the case of CC(C)C(=O)NC1CCCc2c1[nH]c1c(Cl)cccc21 (centres undefined), the Potency is reported as “inactive”. With NC(=O)c1cccc(-c2ncc3c(n2)OCCN(CC2CC2)C3=O)c1 the Potency was “inactive”. CCc1cccc2c(C(CC(=O)NCC(C)C)c3ccccc3OC)c[nH]c12 (centres undefined) was tested, and the Potency was “inactive”. With O=C(NCC(F)(F)F)c1nc2cccnc2n(CCc2ccccc2)c1=O the Potency was “inactive”. For COCc1cc(=O)n(CC(=O)Nc2cc(C)cc(C)c2)c(N2CCOCC2)n1, the Potency was “inactive”. With Cc1ccc(C(=O)N2CCCC(c3nc(-c4ccccc4)no3)CCNC(=O)CC2)cn1 (centres undefined) the Potency was “inactive”. For O=S(=O)(Cc1ccccc1)N1CC(c2nc(-c3ccncc3)no2)C1, the Potency was “inactive”. For FC(F)(F)c1ccc(CN2CCn3c(nnc3-c3ccccc3)C2)cc1, the Potency was “inactive”. For COCC(=O)N1CCC(N2C[C@H](OC)[C@@H]2c2ccncc2)CC1, the Potency was “inactive”. For COc1ccccc1Cn1c(=O)c(C(=O)NCc2ccc(F)cc2)nc2cccnc21, the Potency was “inactive”. For c1ccc2c(CN3CCC[C@H]3c3nc(-c4ccnc(N5CCOCC5)c4)no3)c[nH]c2c1, the Potency was “inactive”.
